{"source": "PubChem BioAssay (NCATS)", "note": "Results filed as inconclusive are left out. Where a call stands in place of a potency, no number is given. Activity calls are given as the source filed them. Calls follow the shape of the dose curve; as a rule, active = well fitted inhibition curve with a large enough effect; inconclusive = small, poorly fitted or top-dose-only effect; inactive = flat fitted curve, though single readings scatter. Potency is read from the fitted curve at half-maximal effect."}
{"assay": "Primary qHTS for inhibitors of nuclear receptor binding SET domain protein 2 (NSD2) in an isogenic RCH-ACV NSD2 p.E1099K mutant (9B) (AID 1645876); also: nearly all actives have a fitted effect of over 70% in size", "conditions": "RCH-ACV NSD2 E1099K (9B) viability, CellTiter-Glo, 72 h; series mostly up to 44.9 µM"}
{"smiles": "C=C1C(=O)OC[C@H]2C(C(=O)O)=CC3CC(C)(C)C[C@@]132", "note": "(some centres undefined)", "Potency": "inactive"}
{"smiles": "C[C@H]1CC[C@@]2(OC1)O[C@H]1CC3C4CC[C@H]5C[C@@H](O)CC[C@]5(C)C4CC(=O)[C@]3(C)[C@H]1[C@@H]2C", "note": "(some centres undefined)", "Potency": "inactive"}
{"smiles": "N=C(N)c1ccc2nc(-c3cc(CC(=O)NC(CC(=O)O)C(=O)O)cc(-c4cc(S(N)(=O)=O)ccc4O)c3O)[nH]c2c1", "note": "(centres undefined)", "Potency": "inactive"}
{"smiles": "CCN=C1N[C@@H]2[C@@H](O)[C@H](O)[C@@H](CO)O[C@@H]2S1", "Potency": "inactive"}
{"smiles": "O=C(O)CCc1ccc(NCc2cccc3c2CCCN3CCOc2ccccc2)cc1F", "Potency": "inactive"}
{"smiles": "COc1cc(O)c2c(c1)C1(OC2=O)C(C)=CC(=O)C1O", "note": "(centres undefined)", "Potency": "inactive"}
{"smiles": "CC1CC(O)/C=C/C(O)/C=C\\C(=O)O1", "note": "(centres undefined)", "Potency": "inactive"}
{"smiles": "CC1(C)CC[C@]2(C(=O)O[C@@H]3O[C@H](CO[C@@H]4O[C@H](CO)[C@@H](O)[C@H](O)[C@H]4O)[C@@H](O)[C@H](O[C@@H]4O[C@H](CO)[C@@H](O)[C@H](O)[C@H]4O)[C@H]3O)CC[C@]3(C)C(=CCC4[C@@]5(C)CC[C@H](O[C@@H]6OC[C@@H](O)[C@H](O)[C@H]6O)[C@@](C)(C(=O)O)C5CC[C@]43C)[C@@H]2C1", "note": "(some centres undefined)", "activity change, negative = viability loss": "0.102% [at 9.23 µM] (inactive)"}
{"smiles": "CC1(C)CC(NC(=O)C(=O)Nc2ccc(Cl)cc2)CC(C)(C)N1", "Potency": "inactive"}
{"smiles": "CC(C)CC(=O)NCCn1cc(C(=O)O)c(=O)cc1C(O)c1ccccc1", "note": "(centres undefined)", "Potency": "inactive"}
{"smiles": "Cc1c(O)cc2c(c1O)COC1(O)CCCOC21", "note": "(centres undefined)", "Potency": "inactive"}
{"smiles": "COc1c(C)c(OCC(O)C(C)(C)O)cc2c1CNC2=O", "note": "(centres undefined)", "Potency": "inactive"}
{"smiles": "CC(O)C1CCC2C3CCC4CC(OC5OC(C(=O)O)C(O)C(O)C5O)CCC4(C)C3CCC12C", "note": "(centres undefined)", "Potency": "inactive"}
{"smiles": "COC(=O)C1=CO[C@@H](O[C@@H]2O[C@H](CO)[C@@H](O)[C@H](O)[C@H]2O)/C(=C\\CO)[C@@H]1CC(=O)OCCc1ccc(O)cc1", "Potency": "inactive"}
{"smiles": "CCC(C)/C=C(C)/C=C/C1=CC2=C(Cl)C(=O)C(C)(OC(C)=O)C(=O)C2=CN1C(CCCN=C(N)N)C(=O)O", "note": "(centres undefined)", "Potency": "inactive"}
{"smiles": "CC1(C)CCCC2(C)c3c4c(c(=O)oc(=O)c3=CCC12)=CCC1C(C)(C)CCCC41C", "note": "(centres undefined)", "Potency": "inactive"}
{"smiles": "CCc1nnc(NS(=O)(=O)c2ccc(NC(=S)NC(=O)/C=C/c3ccc(F)cc3)cc2)s1", "Potency": "inactive"}
{"smiles": "CC1CCC2C(C)(C)C(O)C(O)CC2(C)C12Cc1c(O)cc(CO)c(C=O)c1O2", "note": "(centres undefined)", "Potency": "inactive"}
{"smiles": "Cc1ccccc1NC(=O)Nc1ccc(CN2C(=O)N([C@@H](CC(C)C)C(=O)N[C@@H](CC(=O)O)c3ccccc3)C(=O)C2(C)C)cc1", "Potency": "inactive"}
{"smiles": "COc1cc(/C=C/c2ccccc2)c(C(=O)O)c(O)c1CC=C(C)C", "Potency": "inactive"}
{"smiles": "CC1OC(O[C@H]2CC[C@@]3(C)C(CC[C@]4(C)C3CC=C3C5CC(C)(C)CC[C@]5(C(=O)OC5OC(CO)C(OC6OCC(OC7OCC(O)C(O)C7O)C(O)C6O)C(O)C5O)CC[C@]34C)C2(C)C)C(O)C(O)C1OC1OC(CO)C(O)C(OC2OC(CO)C(O)C(O)C2O)C1O", "note": "(some centres undefined)", "activity change, negative = viability loss": "-12.9% [at 9.23 µM] (inactive)"}
{"smiles": "C=C1CCC2[C@](C)(CO)CCC[C@@]2(C)[C@@H]1CCC1=CCOC1=O", "note": "(some centres undefined)", "Potency": "inactive"}
{"smiles": "O=C(O)CC1(O)C(=O)Nc2ccccc21", "note": "(centres undefined)", "Potency": "inactive"}
{"smiles": "O=C(/C=C/c1ccccc1)OC[C@H]1O[C@@H](OC(=O)c2cc(O)c(O)c(O)c2)[C@H](O)[C@@H](O)[C@@H]1O", "Potency": "inactive"}
{"smiles": "COc1ccc(CCC(=O)c2c(O)cc(O[C@@H]3O[C@H](CO)[C@@H](O)[C@H](O)[C@H]3O[C@@H]3O[C@@H](C)[C@H](O)[C@@H](O)[C@H]3O)cc2O)cc1O", "Potency": "inactive"}
{"smiles": "C[C@@H]1CC[C@]2(C(=O)O)CC[C@]3(C)C(=CCC4[C@@]5(C)C[C@@H](O)[C@@H](O)C(C)(C)C5CC[C@]43C)C2[C@]1(C)O", "note": "(some centres undefined)", "Potency": "inactive"}
{"smiles": "CC1C2=CC(=O)OC2(O)CC2C1CCC1C(C)(C)CCC(O)C21C", "note": "(centres undefined)", "Potency": "14.2 µM (active)"}
{"smiles": "C[C@H]1CC(=O)C2=C(C1)C(O)C(O)[C@@]1(O)[C@H]2C(=O)c2cccc(O)c2[C@@H]1O", "note": "(some centres undefined)", "Potency": "inactive"}
{"smiles": "C/C(=C\\CCC(C)(C)O)CCO[C@@H]1O[C@H](CO[C@@H]2O[C@@H](C)[C@H](O)[C@@H](O)[C@H]2O)[C@@H](O)[C@H](O)[C@H]1O", "Potency": "inactive"}
{"smiles": "O=C(/C=C/c1ccc(O)c(O)c1)O[C@H]1[C@@H]2C=CO[C@@H](O[C@@H]3O[C@H](CO)[C@@H](O)[C@H](O)[C@H]3O)[C@@H]2[C@@]2(CO)O[C@@H]12", "Potency": "inactive"}
{"smiles": "CC1=C(CCC(C)O[C@@H]2O[C@H](CO)[C@@H](O)[C@H](O)[C@H]2O)C(C)(C)CC(O)C1", "note": "(some centres undefined)", "Potency": "inactive"}
{"smiles": "COc1cc(/C=C/C(=O)O[C@H]2[C@@H]3C=CO[C@@H](O[C@@H]4O[C@H](CO)[C@@H](O)[C@H](O)[C@H]4O)[C@@H]3[C@@]3(CO)O[C@@H]23)ccc1O", "Potency": "inactive"}
{"smiles": "COC(=O)C1C(O)CCC2CN3CCc4c([nH]c5ccccc45)C3CC21", "note": "(centres undefined)", "Potency": "inactive"}
{"smiles": "C/C(=C\\CO)CC/C=C(\\C)C(=O)O[C@@H]1O[C@H](CO)[C@@H](O)[C@H](O)[C@H]1O", "Potency": "inactive"}
{"smiles": "C=C1CC2C(C)(CCC(=O)O)C(C(C)(C)O)CCC2(C)C2(C(=O)OC)C(=O)C(C)(O)C(=O)C12C", "note": "(centres undefined)", "Potency": "inactive"}
{"smiles": "CC1CC2(O)OC(=O)C3=C2C(CCC3)[C@@]12C[C@@H](c1ccoc1)OC2=O", "note": "(some centres undefined)", "Potency": "inactive"}
{"smiles": "O=C(Nc1ccc(N2CCC(C(=O)N3CCOCC3)CC2)cc1)c1cnc(Oc2ccccc2)nc1", "Potency": "inactive"}
{"smiles": "CC1CC2OCC3(O)CCC(O)C(C14CC(c1ccoc1)OC4=O)C23CO", "note": "(centres undefined)", "Potency": "inactive"}
{"smiles": "COC1OC(OC)C(O)(CCC2(C)C(C)CCC3(C)C2CC(O)C(O)C32CO2)C1O", "note": "(centres undefined)", "Potency": "inactive"}
